Screens deposited in PubChem BioAssay by several laboratories.
CYP2C19 activ – activators of human cytochrome P450 2C19; P33261; recombinant CYP2C19, luciferin-H EGE luminescence; active compounds read high; 0 = fully inhibited enzyme, 1 = untreated enzyme; activation factor at 5 µM; 96,000 tested, under 10 active;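 active = activation factor of at least 2 at 5 µM in the primary screen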;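 note: 0 = wells with 2.5 mM tranylcypromine and 1 = vehicle-only wells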
Target sequence (P33261 whole entry, looked up): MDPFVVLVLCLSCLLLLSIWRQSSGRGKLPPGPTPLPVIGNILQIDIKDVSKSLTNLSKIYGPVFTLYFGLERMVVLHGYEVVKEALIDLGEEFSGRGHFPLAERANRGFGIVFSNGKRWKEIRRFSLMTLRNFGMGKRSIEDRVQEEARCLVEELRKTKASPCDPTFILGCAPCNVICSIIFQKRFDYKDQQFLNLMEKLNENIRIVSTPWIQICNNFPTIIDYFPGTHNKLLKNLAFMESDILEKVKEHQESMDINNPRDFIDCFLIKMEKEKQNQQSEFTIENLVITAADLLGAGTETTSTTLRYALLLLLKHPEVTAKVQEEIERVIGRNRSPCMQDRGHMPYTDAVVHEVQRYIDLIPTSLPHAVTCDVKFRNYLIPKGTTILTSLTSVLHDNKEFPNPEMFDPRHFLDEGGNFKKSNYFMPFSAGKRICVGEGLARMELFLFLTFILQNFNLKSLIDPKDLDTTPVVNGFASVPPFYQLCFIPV
CYP2C19 inh – blocks human cytochrome P450 2C19; P33261; inhibition, % at 5 µM; AID 778; CYP2C19 Supersomes, luciferin-H EGE luminescence, 30 min; hit rate 21% among 96,000;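 active = CYP2C19 inhibition above a set limit at 5 µM in the primary screen, cut at about 50% in these data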;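 note: plate controls were negative control wells for no effect and 2.5 mM tranylcypromine positive control for full effect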
CYP2C9 act – increases human cytochrome P450 2C9 activity; P11712; recombinant CYP2C9, luciferin-H conversion, luminescence; active compounds read high; factor 1 = untreated enzyme, 0 = blocked; activation factor at 5 µM; hit rate 1.4% among 96,000;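 active = activation factor of 2 or more for CYP2C9 at a 5 µM dose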;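 note: 0 = sulfaphenazole-blocked wells and 1 = vehicle-only wells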
Cav3 T inh – blocks human Cav3.2 T-type calcium channel | O95180 | B-score at 10 µM | hit rate 4% among 100,000 | AID 449739 | Cav3.2-expressing cells, Fluo-4 calcium fluorescence FDSS; active compounds read low;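 active = single-dose well whose peak fluorescence ratio is a statistical outlier from its plate by either plate-standardised score or position-corrected B-score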
CYP2C9 inh – inhibitors of human CYP2C9; P11712; CYP2C9 Supersomes, luciferin-H conversion, luminescence; inhibition, % at 5 µM; hit rate 20% among 96,000; AID 777;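 active = blocking of liver enzyme CYP2C9 beyond about 50% at 5 µM, limit read from the data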
* hit, by the source's call; . = no result shown. The list is not random: actives were taken first. Their share in the collection is about 27%.

SMILES | CYP2C19 activ | CYP2C19 inh | CYP2C9 act | Cav3 T inh | CYP2C9 inh
O=C(O)c1ccc2c(c1)C(=O)N(Cc1ccc3c(c1)OCO3)C2=O | 1 | 4 | 1 | 0.84 | 1
Cc1ccc(CN(C)C(=O)C2CCCN2C(=O)c2cccs2)o1 (stereo unspecified) | 0.4 | 57* | 0.9 | 0.35 | 14
COc1cccc(N2CCN(c3ncnc4c3[nH]c3ccccc34)CC2C)c1 (stereo unspecified) | . | . | . | -5.9* | .
Cc1c(C(=O)OC2CCCC2)[nH]c2c1C(=O)CC(c1ccco1)C2 (stereo unspecified) | 0.8 | 22 | 0.5 | 0.38 | 52*
CCOc1ccc(N2C(=O)NC(Cc3c[nH]c4ccccc34)C2=O)cc1 (stereo unspecified) | 0.7 | 30 | 0.6 | 1.7 | 36
Cc1occc1C(=O)NCCc1cccc(Cl)c1 | 0.1 | 92* | 0.4 | 0.96 | 64*
CC(C)(C)C(=O)Nc1nnc(CSCc2ccccc2F)s1 | 0.4 | 59* | 0.4 | -0.099 | 56*
CC(C)N(Cc1ccccc1)S(=O)(=O)N(C)C | 0.2 | 77* | 0.8 | 0.36 | 23
COc1ccccc1NC(=O)C(C)NS(=O)(=O)c1ccccc1 (stereo unspecified) | 0.5 | 51* | 2.7* | 0.27 | -175
COc1ccccc1COC(=O)Nc1c(C)nn(C)c1Cl | 0.7 | 34 | 1.3 | -0.67 | -29
CC(=O)c1ccc(O)c(CC=C(C)C)c1 | . | . | . | -0.71 | .
COc1cc(/C=N/n2nnnc2N)ccc1O | 0.9 | 6 | 1 | 0.19 | -2
O=C(O)c1cc([N+](=O)[O-])ccc1NCCCc1ccccc1 | . | . | . | -2.9 | .
COc1ccc(C(CNC(=O)c2ccc(S(=O)(=O)N3CCOCC3)cc2)N2CCCCC2)cc1 (stereo unspecified) | . | . | . | 1.5 | .
CCOc1ccc(CC(=O)NNC(=S)Nc2ccccc2)cc1Br | 0.5 | 53* | 0.3 | -7.4* | 72*
CCOC(=O)Cn1nc(C)n(-c2ccc(C)cc2)c1=O | 1.1 | -7 | 1 | . | -2
CCCC(=O)C1=C(O)C(C(=O)OC)C(C)(C)CC1=Nc1ccccc1 (stereo unspecified) | 0.1 | 87* | 0.2 | . | 82*
COc1ccc(N(CC(=O)Nc2cccc(C(C)=O)c2)S(C)(=O)=O)cc1OC | 0.6 | 36 | 0.8 | 0.52 | 21
Cc1cccc(NC(=O)CSc2nnc(-c3ccccc3Br)o2)c1C | 0.6 | 37 | 0.9 | -0.88 | 14
CCn1[nH]c(=O)c(=Nc2c(C)n(C)n(-c3ccccc3)c2=O)cc1-c1ccc(Cl)cc1 | 1 | 4 | 0.6 | -3.7 | 41
Brc1ccc(-c2nc(-c3ccncc3)no2)o1 | 0.1 | 91* | 0.5 | 0.69 | 48
O=C1C(Cl)=C(N2CCCCCC2)C(=O)N1c1ccccc1 | 0.7 | 29 | 0.8 | -1 | 18
O=C1OC(Nc2ccc(Br)cn2)c2ccccc21 (stereo unspecified) | 1 | 1 | 0.9 | -0.021 | 6
O=S(=O)(NCCc1ccncc1)c1ccc(Br)cc1 | 0 | 100* | 0 | 0.27 | 98*
Cc1cc(C(C)(C)C)cc(S(=O)(=O)NCCO)c1C | 0.6 | 42 | 3* | 0.042 | -197
SMILES | CYP2C19 activ | CYP2C19 inh | CYP2C9 act | Cav3 T inh | CYP2C9 inh
COc1cccc(-c2nc(CSCC(=O)NCC3CCCO3)c(C)o2)c1 (stereo unspecified) | 0.9 | 12 | 0.8 | -0.015 | 16
CS(=O)(=O)c1ccc(Sc2nc3ccccc3[nH]2)c([N+](=O)[O-])c1 | 0.1 | 91* | 0.2 | 1.3 | 79*
COc1ccc(NC(C)=O)cc1NC(=O)CN1CCN(CC(=O)Nc2ccc(Cl)cc2)CC1 | 0.3 | 67* | 0.8 | 2.5 | 25
COc1cccc(-c2nn(C)c3sc(C(=O)NCc4ccc(C)o4)cc23)c1 | 0.8 | 23 | 0.5 | -0.22 | 54*
CN(CCC#N)C(=O)Cn1nc(Cc2ccncc2)c2ccccc2c1=O | 1.1 | -7 | 0.9 | 0.78 | 7
CCOC(=O)C1=C(O)/C(=C/N(C)C)N=C1C | 1.1 | -8 | 1 | . | -4
O=C(C1CCN(S(=O)(=O)N2CCC3(CC2)OCCO3)CC1)N1CCc2ccccc2C1 | 0.2 | 76* | 0.6 | . | 41
Cn1cnnc1SCCC(=O)Nc1ccc(Cl)cc1 | . | . | . | 0.59 | .
COc1ccccc1NC(=O)CSc1nc(N)cc(N)n1 | 0.3 | 72* | 1.7 | 0.41 | -73
CCc1nnc(NCC(=O)N2CCc3ccccc32)s1 | 0.5 | 48 | 0.4 | 1.5 | 60*
O=C(Nc1ccc2c(c1)oc1ccccc12)c1ccc(Br)o1 | 0.8 | 18 | 1.2 | 1.1 | -16
CCCCC(=O)NC(c1ccc(OC)c(OC)c1)c1c(O)ccc2ccccc12 (stereo unspecified) | 0.4 | 63* | 0.1 | 1 | 88*
Cc1ccc(C(=O)Oc2cccc(NC(=O)c3ccco3)c2)cc1S(=O)(=O)N1CCC(C)CC1 | 0.4 | 60* | 0.1 | -1.7 | 85*
CNc1cc([N+](=O)[O-])ccc1N/C=C/C(=O)c1cccs1 | . | . | . | -0.87 | .
CCOc1cc(C2NC(=O)NC(C)=C2C(=O)NCc2ccccc2)c(Cl)cc1O (stereo unspecified) | 0.9 | 9 | 0.9 | 0.57 | 10
COc1ccc(C2C=C(c3cccs3)Nc3nc(CCCO)nn32)cc1 (stereo unspecified) | 0.8 | 18 | 0.5 | -12* | 47
COc1ccc(OC)c(S(=O)(=O)NC(C)(C)C)c1 | 0.5 | 52* | 0.8 | -0.036 | 20
CCOC(=O)Cc1nnc(NC(=O)COc2ccc(OC)cc2)s1 | 1 | 0 | 0.4 | -0.92 | 61*
COc1ccc2c(CC(=O)OCC(=O)Nc3ccc4c(c3)OCO4)coc2c1 | 0.8 | 16 | 0.6 | -0.49 | 38
Cn1cccc1Cc1nnc(SCC(=O)NCc2ccccc2)n1-c1ccc(F)cc1 | 1.1 | -14 | 1 | -0.94 | 1
CCn1c(SCC(N)=O)nc2ccccc2c1=O | 1.1 | -11 | 1.1 | -2.2 | -8
CC1(C)Cc2c(sc3nc(SCC(=O)NCc4ccco4)n(-c4ccccc4)c(=O)c23)CS1 | 0.7 | 26 | 0.5 | -2.6 | 54*
Cc1cccc(C)c1OCC(=O)Nn1c(COc2ccccc2)nc2ccccc2c1=O | 0.9 | 13 | 0.2 | -0.44 | 76*
O=S(=O)(c1cccc(-c2csc(-c3cccnc3)n2)c1)N1CCCCC1 | 0.1 | 94* | 0.1 | -1.2 | 94*
CC1CCCCC1NC(=O)Cn1nnc(-c2ccc(Cl)cc2)n1 (stereo unspecified) | 0.3 | 71* | 1.1 | -0.37 | -8
CC1(C)Cc2c(c(N3CCOCC3)nc3sc4c(=O)[nH]cnc4c23)CS1 | 1.1 | -9 | 0.8 | 0.77 | 24
CCN(C(=O)Cc1ccc(Br)cc1)C1CCCCC1 | 0.8 | 22 | 0.6 | -4.4* | 37
CN(C)c1nc(NCc2ccccc2)nc(Oc2ccc(=O)[nH]n2)n1 | 0.4 | 60* | 0.9 | 0.19 | 14
